Laboratory results taken from PubChem BioAssay (NCI).
The panel holds about 83,000 compounds, 20% with a hit somewhere; the sample as a whole holds those more often.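 96-well plates, one dose, 48 hours. Percent growth reported; active if below 10.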 The source made the active and inactive calls.

Experiments:
Test in all cases: NCI-60 one-dose screen, 48 h (100 = growth as untreated, 0 = no growth, -100 = all killed)
DU-145 prostate = settings: 10 µM
K-562 leukemia = settings: 10 µM
MALME-3M melanoma = settings: 10 µM
MDA-MB-231 breast = settings: 10 µM
RXF 393 renal = settings: 10 µM
SF-268 CNS = settings: 10 µM
SF-295 CNS = settings: 10 µM
SF-539 CNS = settings: 10 µM
UACC-257 melanoma = settings: 10 µM
M14 melanoma = settings: 10 µM
HCT-15 colon = settings: 10 µM
HT29 colon = settings: 10 µM
SNB-75 CNS = settings: 10 µM
SNB-19 CNS = settings: 10 µM
SK-MEL-5 melanoma = settings: 10 µM
UACC-62 melanoma = settings: 10 µM unless noted
SK-MEL-28 melanoma = settings: 10 µM
U251 CNS = settings: 10 µM
LOX IMVI melanoma = settings: 10 µM
PC-3 prostate = settings: 10 µM

Measured: growth

N#Cc1ccc(OC(=O)Nc2ccc(Cl)c(Cl)c2)cc1
inactive: DU-145 prostate 72.3% | K-562 leukemia 44% | MALME-3M melanoma 72.9% | MDA-MB-231 breast 93% | RXF 393 renal 91.5% | SF-268 CNS 94.4% | SF-295 CNS 41.4% | SF-539 CNS 91.5% | UACC-257 melanoma 86.2% | M14 melanoma 76.6% | HCT-15 colon 53.6% | HT29 colon 63.4% | SNB-75 CNS 93.2% | SNB-19 CNS 87% | SK-MEL-5 melanoma 81.5% | UACC-62 melanoma 65.7% | SK-MEL-28 melanoma 94.1%

COCCOC(=O)c1ccc(C(C)C)cc1
inactive: DU-145 prostate 103% | K-562 leukemia 106% | MALME-3M melanoma 92.7% | MDA-MB-231 breast 102% | RXF 393 renal 124% | SF-268 CNS 99.1% | SF-295 CNS 104% | SF-539 CNS 99% | UACC-257 melanoma 81% | M14 melanoma 93.2% | HCT-15 colon 99.5% | HT29 colon 91.9% | SNB-75 CNS 86.9% | SNB-19 CNS 106% | U251 CNS 98.8% | SK-MEL-5 melanoma 103% | UACC-62 melanoma 99.4% | LOX IMVI melanoma 95.7% | SK-MEL-28 melanoma 110%

CN(C)C(=O)Oc1cccc([N+](C)(C)C)c1
inactive: DU-145 prostate 113% | K-562 leukemia 104% | MALME-3M melanoma 131% | MDA-MB-231 breast 91.1% | RXF 393 renal 114% | SF-268 CNS 106% | SF-295 CNS 96.8% | SF-539 CNS 106% | UACC-257 melanoma 97.8% | M14 melanoma 126% | HCT-15 colon 95.6% | HT29 colon 115% | SNB-75 CNS 85.1% | SNB-19 CNS 105% | PC-3 prostate 98.5% | SK-MEL-5 melanoma 94.9% | UACC-62 melanoma 104% | LOX IMVI melanoma 105% | SK-MEL-28 melanoma 108%

COc1ccc(C(C)C=O)cc1 (centres undefined)
inactive: DU-145 prostate 109% | K-562 leukemia 104% | MALME-3M melanoma 133% | MDA-MB-231 breast 110% | RXF 393 renal 139% | SF-268 CNS 114% | SF-295 CNS 115% | SF-539 CNS 99% | UACC-257 melanoma 117% | M14 melanoma 109% | HCT-15 colon 93.8% | HT29 colon 112% | SNB-75 CNS 88.4% | SNB-19 CNS 107% | U251 CNS 107% | SK-MEL-5 melanoma 123% | UACC-62 melanoma 106% | LOX IMVI melanoma 105% | SK-MEL-28 melanoma 116%

CC1(C(N)=O)CCC(C(=O)O)C1(C)C (centres undefined)
inactive: DU-145 prostate 113% | K-562 leukemia 114% | MALME-3M melanoma 74.9% | MDA-MB-231 breast 91.2% | RXF 393 renal 104% | SF-268 CNS 104% | SF-295 CNS 91.2% | SF-539 CNS 96.8% | UACC-257 melanoma 99.5% | M14 melanoma 108% | HCT-15 colon 96.4% | HT29 colon 104% | SNB-75 CNS 92.4% | SNB-19 CNS 99% | U251 CNS 98.2% | SK-MEL-5 melanoma 98% | UACC-62 melanoma 87% | LOX IMVI melanoma 104% | SK-MEL-28 melanoma 103%

O=c1cc(-c2ccccc2)[nH]c(=S)[nH]1
inactive: DU-145 prostate 104% | K-562 leukemia 96.2% | MALME-3M melanoma 83.5% | MDA-MB-231 breast 103% | RXF 393 renal 108% | SF-268 CNS 92.1% | SF-295 CNS 188% | SF-539 CNS 102% | UACC-257 melanoma 109% | M14 melanoma 102% | HCT-15 colon 107% | HT29 colon 101% | SNB-75 CNS 96.9% | SNB-19 CNS 104% | PC-3 prostate 91% | SK-MEL-5 melanoma 104% | UACC-62 melanoma 106% | LOX IMVI melanoma 98.3% | SK-MEL-28 melanoma 103%

COc1cc(/C=C(\C#N)C(=O)c2ccccc2)ccc1OCc1ccccc1
inactive: DU-145 prostate 102% | K-562 leukemia 120% | MALME-3M melanoma 86.1% | MDA-MB-231 breast 94.6% | RXF 393 renal 100% | SF-268 CNS 93.2% | SF-295 CNS 103% | SF-539 CNS 99.9% | UACC-257 melanoma 106% | M14 melanoma 97.5% | HCT-15 colon 98.9% | HT29 colon 105% | SNB-75 CNS 91.7% | SNB-19 CNS 100% | PC-3 prostate 95.2% | SK-MEL-5 melanoma 102% | UACC-62 melanoma 97.2% | LOX IMVI melanoma 90.9% | SK-MEL-28 melanoma 112%

COc1cc2c3c(n(C)c(=O)c2cc1OC)-c1cc2c(cc1C3=O)OCO2
inactive: DU-145 prostate 56.5% | K-562 leukemia 40.8% | MALME-3M melanoma 81.6% | MDA-MB-231 breast 97.1% | RXF 393 renal 75.7% | SF-268 CNS 59.3% | SF-295 CNS 29.4% | SF-539 CNS 63.7% | UACC-257 melanoma 78.2% | M14 melanoma 63% | HCT-15 colon 81% | HT29 colon 47.4% | SNB-75 CNS 10.5% | SNB-19 CNS 54.6% | U251 CNS 36% | SK-MEL-5 melanoma 63.6% | UACC-62 melanoma 40.1% | LOX IMVI melanoma 39.9%

COC(=O)c1ccccc1N(C)C
inactive: DU-145 prostate 108% | K-562 leukemia 81.4% | MALME-3M melanoma 101% | MDA-MB-231 breast 112% | RXF 393 renal 118% | SF-268 CNS 107% | SF-295 CNS 98.7% | SF-539 CNS 115% | UACC-257 melanoma 103% | M14 melanoma 102% | HCT-15 colon 103% | HT29 colon 94.8% | SNB-75 CNS 93.3% | SNB-19 CNS 98.8% | PC-3 prostate 100% | SK-MEL-5 melanoma 101% | UACC-62 melanoma 105% | LOX IMVI melanoma 94.5% | SK-MEL-28 melanoma 103%

CN(C)c1ccc2nc3ccc(=N)cc-3sc2c1
inactive: DU-145 prostate 86.7% | K-562 leukemia 20.1% | MDA-MB-231 breast 11.5% | RXF 393 renal 70.7% | SF-268 CNS 54.2% | SF-295 CNS 86.1% | UACC-257 melanoma 13.9% | M14 melanoma 24.7% | HCT-15 colon 38.8% | HT29 colon 85.3% | SNB-75 CNS 22.3% | SNB-19 CNS 81.1% | PC-3 prostate 12.3% | UACC-62 melanoma 36% | SK-MEL-28 melanoma 82.9%
active: MALME-3M melanoma 8.19% | SF-539 CNS -11.3% | SK-MEL-5 melanoma 0.247%

C#Cc1cccc(NC(=O)c2ccc(Cl)cc2Cl)c1
inactive: DU-145 prostate 112% | K-562 leukemia 85.5% | MALME-3M melanoma 108% | MDA-MB-231 breast 118% | RXF 393 renal 105% | SF-268 CNS 98.9% | SF-295 CNS 107% | SF-539 CNS 95.7% | UACC-257 melanoma 108% | M14 melanoma 98% | HCT-15 colon 87.6% | HT29 colon 100% | SNB-75 CNS 106% | SNB-19 CNS 97.3% | PC-3 prostate 82.6% | UACC-62 melanoma 87.9% | LOX IMVI melanoma 98.5% | SK-MEL-28 melanoma 102%

CCCCCCCCO
inactive: DU-145 prostate 104% | K-562 leukemia 101% | MALME-3M melanoma 106% | MDA-MB-231 breast 118% | RXF 393 renal 106% | SF-268 CNS 108% | SF-295 CNS 108% | SF-539 CNS 97.4% | UACC-257 melanoma 101% | M14 melanoma 105% | HCT-15 colon 98.3% | HT29 colon 111% | SNB-75 CNS 90.1% | SNB-19 CNS 103% | PC-3 prostate 94.3% | UACC-62 melanoma 108% | LOX IMVI melanoma 105% | SK-MEL-28 melanoma 112%

COCCOCCCl
inactive: DU-145 prostate 110% | K-562 leukemia 97.5% | MALME-3M melanoma 112% | MDA-MB-231 breast 118% | RXF 393 renal 119% | SF-268 CNS 101% | SF-295 CNS 102% | SF-539 CNS 106% | UACC-257 melanoma 104% | M14 melanoma 101% | HCT-15 colon 99.3% | HT29 colon 105% | SNB-75 CNS 95.9% | SNB-19 CNS 103% | U251 CNS 105% | SK-MEL-5 melanoma 92.1% | UACC-62 melanoma 104% | LOX IMVI melanoma 98.5% | SK-MEL-28 melanoma 114%

COC(=O)Nc1cccc(Cl)c1OC
inactive: DU-145 prostate 114% | K-562 leukemia 113% | MALME-3M melanoma 106% | MDA-MB-231 breast 124% | RXF 393 renal 90% | SF-268 CNS 107% | SF-295 CNS 81.8% | SF-539 CNS 98.2% | UACC-257 melanoma 103% | M14 melanoma 110% | HCT-15 colon 96.4% | HT29 colon 111% | SNB-75 CNS 99% | SNB-19 CNS 112% | PC-3 prostate 103% | SK-MEL-5 melanoma 100% | UACC-62 melanoma 111% | SK-MEL-28 melanoma 114%

CC1(C(=O)O)NC(C(=O)O)Cc2c1[nH]c1ccccc21 (centres undefined)
inactive: DU-145 prostate 110% | K-562 leukemia 96.9% | MALME-3M melanoma 90.5% | MDA-MB-231 breast 104% | RXF 393 renal 110% | SF-268 CNS 113% | SF-295 CNS 90.2% | SF-539 CNS 105% | UACC-257 melanoma 87.6% | M14 melanoma 96.7% | HCT-15 colon 110% | HT29 colon 109% | SNB-75 CNS 88.8% | SNB-19 CNS 108% | U251 CNS 102% | SK-MEL-5 melanoma 104% | UACC-62 melanoma 100% | LOX IMVI melanoma 101% | SK-MEL-28 melanoma 103%

S=c1[nH]ccn1-c1ccccc1Cl
inactive: DU-145 prostate 106% | K-562 leukemia 101% | MALME-3M melanoma 120% | MDA-MB-231 breast 120% | RXF 393 renal 114% | SF-268 CNS 108% | SF-295 CNS 100% | SF-539 CNS 103% | UACC-257 melanoma 22.9% | M14 melanoma 108% | HCT-15 colon 107% | HT29 colon 104% | SNB-75 CNS 95.4% | SNB-19 CNS 102% | PC-3 prostate 95.2% | UACC-62 melanoma 107% | LOX IMVI melanoma 100% | SK-MEL-28 melanoma 101%

OCc1cccc2ccccc12
inactive: DU-145 prostate 108% | K-562 leukemia 99.3% | MALME-3M melanoma 132% | MDA-MB-231 breast 112% | RXF 393 renal 146% | SF-268 CNS 107% | SF-295 CNS 117% | SF-539 CNS 95.7% | UACC-257 melanoma 109% | M14 melanoma 110% | HCT-15 colon 101% | HT29 colon 114% | SNB-75 CNS 86.3% | SNB-19 CNS 113% | U251 CNS 108% | SK-MEL-5 melanoma 118% | UACC-62 melanoma 112% | LOX IMVI melanoma 102% | SK-MEL-28 melanoma 111%

NC(C(=O)O)c1ccc([N+](=O)[O-])cc1 (centres undefined)
inactive: DU-145 prostate 109% | K-562 leukemia 113% | MALME-3M melanoma 121% | MDA-MB-231 breast 90.2% | RXF 393 renal 118% | SF-268 CNS 105% | SF-295 CNS 104% | SF-539 CNS 89.3% | UACC-257 melanoma 111% | M14 melanoma 99% | HCT-15 colon 95.7% | HT29 colon 149% | SNB-75 CNS 78.9% | SNB-19 CNS 99.6% | U251 CNS 115% | SK-MEL-5 melanoma 105% | UACC-62 melanoma 97.3% | LOX IMVI melanoma 101% | SK-MEL-28 melanoma 101%
